Source: article PMC5540273 (PLoS ONE, 2017)

Tested on: T1, p38-gamma
T1 construct: gene MAPK12
Settings: concentration: 1 μM, replicates: in singlicate; n = 1
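Note: KINOMEscan kinase panel screen.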

Compound | %Inh
Cc1nccc(-c2c(-c3ccc(F)cc3)ncn2CCCN2CCOCC2)n1.Cl [SB-282975] | 26%
COC(=O)C(NC(=O)NC1CCN(c2ccnc(Nc3ccc(F)cc3)n2)C1)c1ccccc1 (stereo not drawn) [GSK1379712] | 23%
Cc1ccc(NC(=O)Nc2ccc(Cl)c(C(F)(F)F)c2)cc1-c1ccc(C(=O)Nc2ccncc2)cc1 [GSK1398470] | 27%
CS(=O)(=O)CCNCc1nc(-c2ccc3ncnc(Nc4ccc5c(cnn5Cc5ccccc5)c4)c3c2)cs1.Cl.Cl [GW569716] | 0%
Cc1ccc(NC(=O)Nc2ccccc2)cc1-c1ccc(C(=O)Nc2ccncc2)cc1 [GSK1398471] | 12%
Nc1nccc(-c2c(-c3ccc(F)cc3)ncn2C2CCN(Cc3ccccc3)CC2)n1 [SB-219980] | 0%
COc1ccc(Nc2nccc(N3CCC(NC(=O)C(C)c4ccc(Cl)cc4)C3)n2)cc1 (stereo not drawn) [GSK1379735] | 22%
O=c1cc(N2CCOCC2)nc2n(Cc3cccc(Cl)c3Cl)c3ccccc3n12 [GSK2299009] | 30%
Fc1ccc(-c2nc3n(c2-c2ccncc2)CCS3)cc1 [GI98581] | 0%
CNc1cc(-c2ccc3c(N)n[nH]c3c2)nc(N)n1 [GSK2224810] | 0%
CC(C)c1cc(-c2ccc3c(N)n[nH]c3c2)nc(N)n1 [GSK2250882] | 43%
COc1ccc(-c2coc3ccc(-c4nnc(C)o4)cc23)cc1 | 0%
CNC(=O)c1ccc(C)c(-n2c(C)cc(OCc3ccc(F)cc3F)c(Br)c2=O)c1 | 0%
COc1cc2ncnc(Nc3cccc(Br)c3)c2cc1OC.Cl [GI230329] | 66%
Cc1c(Cn2c(C)c(C)n3c(=O)cc(N4CCOCC4)nc23)cccc1C(F)(F)F [GSK2328680] | 0%
CCn1c(-c2c(N)noc2C)nc2cnccc21 [SB-737856] | 0%
COc1cccc(CNC(=O)NC2CCN(c3ccnc(Nc4ccc(F)cc4)n3)C2)c1 (stereo not drawn) [GSK1379723] | 0%
CN1c2ccc(-c3ccc(C(N)=O)cc3)cc2-c2[nH]ncc2S1(=O)=O | 0%

Compound | %Inh
COc1cccc(NC(=O)Nc2ccc(C)c(-c3ccc(C(=O)Nc4ccncc4)cc3)c2)c1 [GSK1398474] | 27%
O=C(Nc1n[nH]c2nc(-c3cccs3)c(Br)cc12)C1CC1 [SB-735297] | 0%
CNc1nc(-c2ccc3c(N)n[nH]c3c2)cc(N2C[C@@H](C(=O)Nc3ccccc3)CC[C@H]2C)n1 [GSK2298859] | 0%
O=C(Nc1n[nH]c2nc(-c3ccco3)c(Br)cc12)C1CCN(Cc2ccccc2)C1.O=C(O)[C@H](O)[C@@H](O)C(=O)O (stereo not drawn) [SB-742034] | 20%
Cn1cnc2c(N)ncnc21 [SKF-97623] | 0%
CC(=O)c1c(C)c2cnc(Nc3ccc(N4CCNCC4)cn3)nc2n(C2CCCC2)c1=O | 6%
CSc1ccc(-c2nc3n(c2-c2ccncc2)CCC3)cc1 [SKF-105561] | 30%
Cc1ccc(-c2nc(Nc3ccncc3)c3ccccc3n2)s1 [GSK189015] | 12%
CNCc1ccc2nc(NC(=O)c3ccc(C(C)(C)C)cc3)cn2c1 | 26%
Cc1ccccc1Cn1ccn2c(=O)cc(N3CCOCC3)nc12 [GSK2269905] | 0%
Fc1ccc(-c2nn3cccc(F)c3c2-c2ccncc2)cc1 [GW475620] | 0%
COc1ccc(Nc2nccc(N3CCC(NC(=O)c4cc5ccccc5s4)C3)n2)cc1 (stereo not drawn) [GSK1379738] | 9%
c1ccc(-c2ccnc3[nH]ccc23)cc1 [SB-693578] | 0%
COc1ccc(Nc2nccc(NCCNC(=O)Nc3cc(C)ccc3C)n2)cc1 [GSK1379899] | 0%
O=C1NC(=O)C(c2ccc(Cl)cc2)=C1Nc1ccc(O)cc1 [SB-340867] | 0%
Cc1cnc(N)c(/C=C/c2cncc(C(=O)NCCc3ccc(Cl)cc3Cl)c2)c1.Cl [GSK190937] | 52%
NS(=O)(=O)c1cccc(N/C=C2\C(=O)Nc3ccc(S(=O)(=O)Cc4c(Cl)cccc4Cl)cc32)c1 [GSK398099] | 7%
Cc1c(Cn2c3ccccc3n3c(=O)cc(N4CCOCC4)nc23)cccc1C(F)(F)F [GSK2306394] | 0%
